Each structure is given as a SMILES string. Compounds without any hit were thinned out: in the full panel of roughly 83,000, 20% have a hit.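 Note: values are percent growth. 100 is the growth of untreated cells, values between 100 and 0 indicate rising inhibition; between -100 and 0 indicates cell death.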 Activity calls are given as the source filed them. The calls were made as follows: active = growth percent below 10; inactive = the rest.

The subject of the test is HL-60(TB) leukemia. Briefly: NCI-60 one-dose screen, 48 h (100 = growth as untreated, 0 = no growth, -100 = all killed). The conditions noted are these: 10 µM unless noted.
For `C[C@H](NC(=O)[C@@H]1CSSC[C@@H](NC(=O)c2nc3ccccc3cc2O)C(=O)NCC(=O)N1C)c1ccccc1`, the growth was -27.6% (active).

Turning to `CCCCCCCCCc1ccc(OCCOCCOCCOCCOCCOCCOCCOCCOCCO)cc1`, the growth was -40.9% (active).

Take `CC(=O)[C@@]1(O)CC[C@H]2[C@@H]3CC[C@@H]4CC(=O)CC[C@]4(C)[C@H]3[C@@H](O)C[C@@]21C`: the growth is 102% (inactive).

Consider `COc1ccc(C(=O)/C=C/c2cc(-c3cc(OC)c(OC)c(OC)c3)n[nH]2)cc1OC`, for which the growth is 3.15% (active).

Consider `CCN1CCCC(Nc2cc(C)nc(/N=C(/N)Nc3ccc(Cl)c(Cl)c3)n2)C1` (centres undefined), for which the growth was -42.7% (active).

Take `C=C(C)[C@@H]1C/C=C(/C=O)CC[C@@H]2O[C@@]2(C)CC/C=C(\C)CC1`: the growth is 162% (inactive).

Turning to `C=CCS(C)(=O)=O`, the growth was 104% (inactive).

Turning to `CCC(C)N(CCNc1cc(OC)cc2cccnc12)CC(C)C` (centres undefined), the growth was 73.9% (inactive).

`Clc1ccc(Nc2scc3[n+]2CCC3)cc1`: the growth was 98.3% (inactive).

As for `CCn1cc(-c2[nH]c(=S)ncc2-c2ccc(Cl)cc2)c(-c2ccc(Br)cc2)n1`, the growth was 117% (inactive).

Regarding `C#CCn1c(-c2cc(OC)c(OC)cc2Br)nc(-c2ccccc2)c1-c1ccccc1`, the growth is 24.5% (inactive).

As to `Cc1ccc(S(=O)(=O)NNC(=O)/C(=C\c2ccc(Cl)cc2)c2nc3ccccc3s2)cc1`, the growth is 89.7% (inactive).

Consider `CCOC(=O)C1=C(C)NC(SCc2nnc(-c3ccc(Cl)cc3)o2)=NC1c1ccc(Cl)cc1Cl` (centres undefined), for which the growth is -6.39% (active).

For the molecule `Cc1nc2sc(C(=O)Nc3cccc4ncccc34)c(N)c2cc1C(C)O` (centres undefined), the growth is 33% (inactive).

For the origin of these results see PubChem BioAssay (NCI).
